PubChem BioAssay (Tox21)
Inconclusive results are not listed. Active and inactive are the calls of the source. Unless noted, calls follow the shape of the dose curve; as a rule, active = well fitted curve in the direction sought with a large enough effect in the repeat runs; inconclusive = weak or mixed curves; inactive = no such curve, though single readings can be large; an effect the other way counts as inactive or inconclusive.

Key:
[1] = tested on: thyroid hormone receptor (rat, GH3 cells); experiment: qHTS assay to identify small molecule agonists of the thyroid receptor (TR) signaling pathway (AID 743066; calls by dose curve)
[2] = target: Estrogen receptor (Homo sapiens) (UniProt P03372); experiment: qHTS assay to identify small molecule antagonists of the estrogen receptor alpha (ER-alpha) signaling pathway (AID 743069; active = well fitted curve in the direction sought with a large enough effect in the signal ratio in the repeat runs, not every such curve was filed as active; the % refers to the signal ratio)
Chain of Estrogen receptor (Homo sapiens) (P03372 whole entry, looked up): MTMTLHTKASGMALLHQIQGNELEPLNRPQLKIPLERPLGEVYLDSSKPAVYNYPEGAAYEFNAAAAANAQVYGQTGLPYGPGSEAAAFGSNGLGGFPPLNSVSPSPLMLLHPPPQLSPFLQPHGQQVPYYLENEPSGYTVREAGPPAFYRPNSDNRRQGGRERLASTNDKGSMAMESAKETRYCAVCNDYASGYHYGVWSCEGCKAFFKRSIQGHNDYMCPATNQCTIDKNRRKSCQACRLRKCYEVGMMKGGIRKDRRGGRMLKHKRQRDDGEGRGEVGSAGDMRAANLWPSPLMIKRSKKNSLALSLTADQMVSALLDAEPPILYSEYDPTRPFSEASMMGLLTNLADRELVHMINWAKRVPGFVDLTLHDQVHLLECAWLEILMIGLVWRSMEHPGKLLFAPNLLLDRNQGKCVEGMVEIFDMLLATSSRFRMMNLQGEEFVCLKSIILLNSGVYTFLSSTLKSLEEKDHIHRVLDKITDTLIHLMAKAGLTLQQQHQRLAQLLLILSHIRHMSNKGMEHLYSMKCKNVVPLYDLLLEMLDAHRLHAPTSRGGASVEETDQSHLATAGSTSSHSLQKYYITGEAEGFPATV
Summary of the method: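 Compound effects are measured against 17beta-estradiol stimulation in HEK293 cells with a UAS-controlled beta-lactamase reporter for ER-alpha. Exposure lasts 18 hr at 37C; LiveBLAzer B/G FRET substrate follows for 2 hr at room temperature.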

[3] = qHTS assay to identify small molecule antagonists of the estrogen receptor alpha (ER-alpha) signaling pathway - cell viability counter screen (AID 743074; calls by dose curve;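 also: HEK293 cells carrying ER-alpha-UAS-bla reporter stimulated with 17beta-estradiol; nearly all actives have a fitted effect of over 45% in size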)
[4] = target: Estrogen receptor (Homo sapiens) (UniProt P03372); experiment: qHTS assay to identify small molecule agonists of the estrogen receptor alpha (ER-alpha) signaling pathway (AID 743075; calls by dose curve)
[5] = target: Estrogen receptor (Homo sapiens) (UniProt P03372); experiment: qHTS assay to identify small molecule agonists of the estrogen receptor alpha (ER-alpha) signaling pathway using the BG1 cell line (AID 743079); also: nearly all actives have a fitted effect of over 20% in size
[6] = qHTS assay to identify small molecule antagonists of the estrogen receptor alpha (ER-alpha) signaling pathway using the BG1 cell line (AID 743080; calls by dose curve;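 also: BG1 cells stimulated with 17beta-estradiol alongside compound; series mostly up to about 70 µM; nearly all actives have a fitted effect of over 25% in size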)
Summary of the method: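 Seeding, 24 h rest, compound transfer from DMSO, 17beta-estradiol addition, 21.5 h incubation, CellTiter-Fluor (30 min, 37 C), then ONE-Glo (30 min, room temperature): this sequence was run on BG1-Luc-4E2 reporter cells.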

[7] = qHTS assay to identify small molecule antagonists of the estrogen receptor alpha (ER-alpha) signaling pathway using the BG1 cell line - cell viability counter screen (AID 743081);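 also: compound given together with 17beta-estradiol as the ER stimulus; series mostly up to about 70 µM; nearly all actives have a fitted effect of over 45% in size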
Aromatase (Homo sapiens) = Aromatase (Homo sapiens) (UniProt P11511); experiment: qHTS assay to identify aromatase inhibitors (AID 743083); also: series mostly up to about 70 µM; nearly all actives have a fitted effect of over 55% in size
Chain of Aromatase (Homo sapiens) (P11511 whole entry, looked up): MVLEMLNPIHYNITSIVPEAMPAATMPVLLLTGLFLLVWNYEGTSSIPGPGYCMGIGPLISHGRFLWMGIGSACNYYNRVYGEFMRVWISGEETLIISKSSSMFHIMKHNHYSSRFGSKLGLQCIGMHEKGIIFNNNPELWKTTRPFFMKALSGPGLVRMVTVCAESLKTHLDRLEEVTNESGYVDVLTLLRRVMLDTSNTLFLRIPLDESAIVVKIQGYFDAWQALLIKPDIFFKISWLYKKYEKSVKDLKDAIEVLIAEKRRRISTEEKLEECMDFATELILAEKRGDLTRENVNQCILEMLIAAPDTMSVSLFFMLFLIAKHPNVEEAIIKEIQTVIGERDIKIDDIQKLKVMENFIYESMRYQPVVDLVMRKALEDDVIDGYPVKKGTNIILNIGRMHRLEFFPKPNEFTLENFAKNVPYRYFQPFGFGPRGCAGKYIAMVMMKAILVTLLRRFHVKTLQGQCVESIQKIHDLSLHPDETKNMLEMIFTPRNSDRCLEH

[8] = qHTS assay to identify aromatase inhibitors - cell viability counter screen (AID 743084);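 also: cells stimulated with testosterone during compound exposure; nearly all actives have a fitted effect of over 55% in size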
[9] = target: Aryl hydrocarbon receptor (Homo sapiens) (UniProt P35869); experiment: qHTS assay to identify small molecule that activate the aryl hydrocarbon receptor (AhR) signaling pathway (AID 743085);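 also: HG2L7.5c1 human HepG2 liver cells with stably integrated DRE-driven firefly reporter; series mostly up to about 70 µM; nearly all actives have a fitted effect of over 15% in size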
Chain of Aryl hydrocarbon receptor (Homo sapiens) (P35869 whole entry, looked up): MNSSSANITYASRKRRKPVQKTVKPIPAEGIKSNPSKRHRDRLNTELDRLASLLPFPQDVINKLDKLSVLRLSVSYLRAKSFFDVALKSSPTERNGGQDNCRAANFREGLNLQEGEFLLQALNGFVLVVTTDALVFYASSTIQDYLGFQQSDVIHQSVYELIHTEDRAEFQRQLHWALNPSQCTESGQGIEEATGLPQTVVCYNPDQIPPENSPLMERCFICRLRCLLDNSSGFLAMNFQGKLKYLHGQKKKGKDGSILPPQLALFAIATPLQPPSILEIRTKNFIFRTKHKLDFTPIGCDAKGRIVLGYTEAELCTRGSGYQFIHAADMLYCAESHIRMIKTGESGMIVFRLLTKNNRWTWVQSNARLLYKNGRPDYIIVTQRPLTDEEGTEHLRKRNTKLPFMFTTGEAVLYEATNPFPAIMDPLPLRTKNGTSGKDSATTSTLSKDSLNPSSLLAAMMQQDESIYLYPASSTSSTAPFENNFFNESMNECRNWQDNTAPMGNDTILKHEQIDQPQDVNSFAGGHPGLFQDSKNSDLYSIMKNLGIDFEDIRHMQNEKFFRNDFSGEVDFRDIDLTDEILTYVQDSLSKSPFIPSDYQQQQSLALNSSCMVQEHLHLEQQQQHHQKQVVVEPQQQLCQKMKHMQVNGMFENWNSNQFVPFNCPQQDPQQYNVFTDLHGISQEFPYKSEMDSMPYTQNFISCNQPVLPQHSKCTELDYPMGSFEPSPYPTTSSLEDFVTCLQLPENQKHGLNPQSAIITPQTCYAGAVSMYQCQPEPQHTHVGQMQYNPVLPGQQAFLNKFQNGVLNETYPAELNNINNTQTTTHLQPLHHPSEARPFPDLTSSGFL
Summary of the method: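 Reporter assay in engineered HepG2 line HG2L7.5c1, whose plasmid carries twenty dioxin responsive elements upstream of firefly luciferase. Treatment lasted 24 h at 37C; ONE-Glo luminescence gauged induction.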

[10] = qHTS assay to identify small molecule that activate the aryl hydrocarbon receptor (AhR) signaling pathway - cell viability counter screen (AID 743086);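 also: HepG2 liver cells carrying the AhR DRE luciferase reporter; series mostly up to about 70 µM; nearly all actives have a fitted effect of over 45% in size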
Summary of the method: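 Cytotoxicity counter screen: CellTiter-Fluor signal (30 min, 37 C) in 4000 HepG2 cells/well carrying the DRE-luciferase reporter, following 24 h compound exposure at 37 C.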

[11] = target: Peroxisome proliferator-activated receptor gamma (Homo sapiens) (UniProt P37231); experiment: qHTS assay to identify small molecule agonists of the peroxisome proliferator-activated receptor gamma (PPARg) signaling pathway (AID 743094; active = well fitted activation curve with a large enough effect in the signal ratio in the repeat runs, not every such curve was filed as active; the % refers to the signal ratio)
Chain of Peroxisome proliferator-activated receptor gamma (Homo sapiens) (P37231 whole entry, looked up): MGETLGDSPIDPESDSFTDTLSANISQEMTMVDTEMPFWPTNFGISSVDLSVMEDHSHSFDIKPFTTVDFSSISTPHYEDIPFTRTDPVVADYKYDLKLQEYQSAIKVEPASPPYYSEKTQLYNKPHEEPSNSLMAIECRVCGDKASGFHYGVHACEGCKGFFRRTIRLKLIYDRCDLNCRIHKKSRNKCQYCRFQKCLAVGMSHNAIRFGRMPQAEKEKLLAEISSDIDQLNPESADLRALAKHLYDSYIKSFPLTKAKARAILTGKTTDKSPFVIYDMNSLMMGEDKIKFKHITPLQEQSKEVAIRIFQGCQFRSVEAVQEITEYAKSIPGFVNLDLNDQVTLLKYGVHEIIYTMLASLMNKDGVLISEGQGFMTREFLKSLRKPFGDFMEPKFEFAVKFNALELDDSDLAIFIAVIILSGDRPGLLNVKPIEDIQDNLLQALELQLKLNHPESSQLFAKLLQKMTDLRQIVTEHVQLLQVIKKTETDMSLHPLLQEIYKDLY
Summary of the method: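 GeneBLAzer PPARg UAS-bla HEK293H cells carrying a stably integrated beta-lactamase reporter were pre-incubated 5 h at 37C, then exposed to compounds in DMSO for 17 h at 37C; LiveBLAzer B/G FRET substrate was added for 1 h at room temperature and fluorescence read.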

[12] = qHTS assay to identify small molecule antagonists of the peroxisome proliferator-activated receptor gamma (PPARg) signaling pathway - cell viability counter screen (AID 743194); also: nearly all actives have a fitted effect of over 55% in size
Summary of the method: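 Viability was measured as CellTiter-Glo luminescence in GeneBLAzer PPARg UAS-bla HEK293H cells. These cells had been exposed 17 h at 37 C to compounds together with rosiglitazone at 50 nM final, with the beta-lactamase readout taken in the same wells.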

[13] = qHTS assay for small molecule agonists of the antioxidant response element (ARE) signaling pathway (AID 743202; active = well fitted activation curve with a large enough effect in the signal ratio in the repeat runs, not every such curve was filed as active; the % refers to the signal ratio)
Summary of the method: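 An ARE-responsive beta-lactamase gene stably integrated in HepG2 cells serves as reporter. After 5 h plating and 16 h compound incubation at 37 C, fluorescence of the B/G FRET substrate was measured.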

[14] = qHTS assay for small molecule agonists of the antioxidant response element (ARE) signaling pathway - cell viability counter screen (AID 743203; calls by dose curve; also: nearly all actives have a fitted effect of over 55% in size)
Summary of the method: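 CellSensor ARE-bla HepG2 cells, 2,000 per well, rested 5 hrs at 37C/5% CO2, then exposed to compound in DMSO for 16 hrs; viability read as CellTiter-Glo luminescence after 30 min at room temperature, in the reporter wells.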

[15] = qHTS assay for small molecule activators of the heat shock response signaling pathway - cell viability counter screen (AID 743209); also: nearly all actives have a fitted effect of over 50% in size
Summary of the method: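 CellSensor HSE-bla HeLa cells, plated overnight at 37 C/5% CO2, were exposed to compounds in DMSO for 5 h at 37 C. Viability was then read in the same wells by CellTiter-Glo luminescence after 30 min at room temperature.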

[16] = qHTS assay for small molecule activators of the heat shock response signaling pathway (AID 743210; active = well fitted activation curve with a large enough effect in the signal ratio in the repeat runs, with a control signal flat, not every such curve was filed as active; the % refers to the signal ratio;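 also: HeLa cells with beta-lactamase reporter driven by heat shock elements; series mostly up to about 63 µM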)
Summary of the method: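 In HSE-bla HeLa cells, 5 h compound incubation (37 C) precedes addition of LiveBLAzer B/G substrate; after 2.5 h at room temperature, fluorescence intensity indicates reporter induction.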

[17] = qHTS assay to identify small molecule antagonists of the thyroid receptor (TR) signaling pathway (AID 743065)
Summary of the method: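 Antagonism measured as loss of luciferase signal in GH3 cells stably carrying a TRE-luciferase reporter, co-treated with compound and T3 (1 nM final) for 23.5 h at 37 C. Viability was read in the same well by CellTiter-Fluor.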

[18] = target: Peroxisome proliferator-activated receptor gamma (Homo sapiens) (UniProt P37231); experiment: qHTS assay to identify small molecule antagonists of the peroxisome proliferator-activated receptor gamma (PPARg) signaling pathway (AID 743191; calls by dose curve; also: series mostly up to about 63 µM; nearly all actives have a fitted effect of over 30% in size)
Summary of the method: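 Beta-lactamase reporter under UAS control in HEK293H PPARg-bla cells; compound treatment 17 h at 37C. Read-out: fluorescence intensity after 1 h room-temperature incubation with LiveBLAzer B/G FRET substrate.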

Measured: Potency

O=[N+]([O-])c1ccc(CCO)cc1
not listed: [17] | [18]
inactive: all other assays above

c1ccc(SCCSc2ccccc2)cc1
not listed: [2] | [3] | [4] | [5] | [6] | [9] | [12] | [18]
inactive: all other assays above

C1C2OC2C2C1C1CC2C2OC12 (configuration not stated)
not listed: [2] | [4] | [5] | [6] | [17] | [18]
inactive: all other assays above

CC(C)CCCC(C)NCCC(C)C (configuration not stated)
inactive: [18] | [14] | [15] | [16]

CCCCCCCCCCCCCCC
inactive: [17] | [1] | [7] | [10] | [12] | [13] | [14] | [15] | [16]

C=C(C)C(=O)NCCCN(C)C
not listed: [1] | [2] | [4] | [5] | [6]
inactive: all other assays above

CCCCOCC(C)OCC(C)O (configuration not stated)
not listed: [17]
inactive: all other assays above

COc1cccc(OC)c1
not listed: [2] | [4] | [5] | [6] | [17]
inactive: all other assays above

O=c1[nH]c2ccccc2c(=O)n1CCCl
inactive: [12] | [14] | [15] | [16]

O=C(CCOCCOCCOCCOCCC(=O)Nc1c(I)cc(I)c(C(=O)O)c1I)Nc1c(I)cc(I)c(C(=O)O)c1I
inactive: [12] | [13] | [14] | [15] | [16]

CNC(=O)c1c(I)c(NC(=O)CCCCC(=O)Nc2c(I)c(C(=O)O)c(I)c(C(=O)NC)c2I)c(I)c(C(=O)O)c1I
inactive: [18] | [12] | [13] | [14] | [15] | [16]

O=c1[nH]c(=O)n([C@H]2O[C@H](CO)[C@@H](O)[C@@H]2O)cc1/C=C\Br
inactive: [13] | [14] | [15]

O=C(O)c1ccccc1S
not listed: [3] | [7] | [11] | [13] | [17]
inactive: all other assays above
